The text below walks through data of PubChem BioAssay (NCI).

The panel holds about 83,000 compounds, 20% with a hit somewhere; the sample as a whole holds those more often.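 Treatment: one concentration, 48 hours, 96-well format. Scoring: percent growth, with anything below 10 considered active.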 A number with no mark means an inactive call. The source made the active and inactive calls.

The subject of the test is SNB-19 CNS. The experiment in a line: NCI-60 one-dose screen, 48 h (100 = growth as untreated, 0 = no growth, -100 = all killed). The note with it: 10 µM unless noted.
Consider `Oc1ccc2ccccc2c1N=Nc1ccccn1`, for which the growth was 53.4%. Under `C/C(=N/NC(N)=S)c1ccc(C)cc1` stands 104%; under `N#Cc1c2ccccc2nc2ccccc12`, 92.1%.

`O=C1CSC(=S)N1Cc1cccnc1`: the growth is 110%. Take `O=C(c1ccccc1)C(Br)[N+](=O)[O-]` (configuration not stated): the growth was 102%. On to `CC(/C=N/NC(N)=S)Cc1ccc(C(C)C)cc1` (configuration not stated), for which the growth is 69.3%.

In the case of `Nc1cc(-c2ccccc2)ccc1O`, the growth was 98.5%. Turning to `Oc1c(C(Nc2ccccc2)c2ccccc2)ccc2cccnc12` (configuration not stated), the growth is 46.8%. With `O=[N+]([O-])c1ccc([I+]c2ccccc2)cc1`, the growth is -70.9% (active). Next, `O=C1C=CC(=O)N1c1ccccc1`: 106%; `O=[N+]([O-])CC(O)c1ccccc1` (configuration not stated): 101%; `CCCCCCCCCCCCNCCCc1ccccc1`: 92.2%. Regarding `CN=C(N)N/N=C(\C)c1ccc2c(c1)Cc1ccccc1-2`, the growth is -40% (active).

`O/N=C1\c2ccccc2-c2ccc(F)cc21`: the growth is 101%. On to `CCN(CC)CCNC(Cc1ccccc1)c1ccc(OCc2ccccc2)cc1` (configuration not stated), for which the growth was 89.3%. Next, `c1ccc(C2NCCNC2c2ccccc2)cc1` (configuration not stated): 102%; `COC(=O)Nc1nc2ccc(C3(c4ccc(F)cc4)OCCO3)cc2[nH]1`: 89.1%; `O=[N+]([O-])c1ccc(Oc2ccccc2Cl)c([N+](=O)[O-])c1`: 95.7%. Take `O=C(O)c1ccc2c(c1)C(=O)c1ccccc1C2=O`: the growth is 104%. As to `C=C(C(N)=O)C(N)C(=O)O` (configuration not stated), the growth was 111%.

On to `CCC[CH2][Sn]1([CH2]CCC)[O]C2C(CO)OC(n3ccc(N)nc3=O)C2[O]1` (configuration not stated), for which the growth was 28.4%. As to `CCN1CCCC(Nc2cc(C)nc(/N=C(/N)Nc3ccc(Cl)c(Cl)c3)n2)C1` (configuration not stated), the growth was -17.5% (active). Turning to `CN=C(N)N/N=C(\c1ccccc1)c1ccc(Br)cc1`, the growth is 62.2%. Under `O=C(NOC(=O)c1ccccc1)c1ccccc1` stands 109%. In the case of `O=[n+]1c2ccccc2n([O-])c2cc(Cl)ccc21`, the growth was 94.2%. As to `O=C(CCl)N1c2ccccc2Sc2c1ccc1ccccc21`, the growth is 88.9%. As to `CC(C)c1ccc(Nc2n[nH]c(=S)s2)cc1`, the growth was 99.1%.
